For part of these data: Results with a measured potency or affinity are listed apart. Activity calls are given as the source filed them. Unless noted, no rule for the calls is given here.
What was measured:
[1] = polyglutamine-triggered caspase-3 activation inhibitors, cell-based (AID 1583); settings: polyglutamine-induced caspase-3 activation, cell assay; stronger effect = higher value;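 tested at 10 µM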
[2] = suppressors of polyQ aggregation in yeast, 75Q-TubU reporter (AID 1593); settings: Yeast 75Q polyglutamine aggregation reporter
[3] = inhibitors of mitochondrial cytochrome c release, biochemical, purified mitochondria (AID 1603); settings: stronger effect = lower value;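 also: mouse liver mitochondria challenged with calcium chloride; signal normalized to the plate average as 100%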
[4] = inhibitors of polyQ protein aggregation (AID 1604); settings: polyglutamine-induced protein aggregation inhibition assay; stronger effect = higher value; tested at 2.5 µM
[5] = enhancers of glutamate uptake in motor neurons, MN-1 cell line (AID 1612); settings: MN-1 motor neuron cells, stronger effect = higher value;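 also: tested at 1 µM final; 0% = mean of DMSO vehicle wells on each plate; positive means more glutamate uptake than control and negative means less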
[6] = suppressors of polyglutamine aggregation in yeast, 75Q-TubH (AID 1616); settings: S. cerevisiae 75Q-TubH polyglutamine aggregation suppression; stronger effect = higher value
[7] = circadian clock period modulators, cell-based, LOPAC library, luminescence reporter (AID 2774); settings: circadian reporter cells, at 7 µM, actives lie on both sides;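 also: values are relative to mean of DMSO wells on each plate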
[8] = system: Hepatitis C virus NS3 helicase; assay: HCV NS3 helicase inhibitors, primary screen, biochemical, fluorescence polarization, LOPAC1280 library (AID 687035; in the data active = inhibition above about 37%); settings: Purified HCV NS3 helicase, Cy5-dT15 ssDNA binding fluorescence polarization; stronger effect = higher value; concentration not given here
[9] = Cy5 fluorescence quenching or enhancement artefacts, artefact control for HCV NS3 helicase inhibitor project, biochemical, LOPAC1280 (AID 687037); settings: Cy5-DNA-NS3h complex fluorescence interference counterscreen
[10] = Cy5 fluorescence interference with SSB-bound oligo, artefact control for HCV NS3 helicase inhibitor project, biochemical, NIH Clinical Collection, E. coli SSB (AID 743268)
[11] = system: Hepatitis C virus NS3 helicase; assay: HCV NS3 helicase inhibitors, primary screen, biochemical, fluorescence polarization, NIH Clinical Collection (AID 743270); settings: NS3 helicase binding to Cy5-dT15 DNA, stronger effect = higher value, concentration not given here
[12] = molecular target: Single-stranded DNA-binding protein (Escherichia coli (strain K12)) (UniProt P0AGE0); assay: E. coli SSB displacement from DNA, counter-screen for HCV NS3 helicase inhibitor project, biochemical, fluorescence polarization, NIH Clinical Collection (AID 743271; in the data active = inhibition above about 28%); settings: stronger effect = higher value, concentration not given here
[13] = fluorescence interference in NS3h assay format, artefact control for HCV NS3 helicase inhibitor project, biochemical, NIH Clinical Collection (AID 743272); settings: fluorescence interference counterscreen, stronger effect = lower value;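 also: HCV NS3 helicase with a Cy5 labelled single stranded DNA probe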
[14] = phospholipid biosynthesis inhibitors in animal cells, primary screen, cell-based, LOPAC library, screen 4 (AID 1347384); settings: phospholipid biosynthesis inhibition screen, at 10 µM
[15] = rescue of polyQ-huntingtin neuronal dysfunction in worms, whole organism, C. elegans mechanosensory neurons, N-terminal huntingtin (AID 1599); settings: touch response, stronger effect = higher value

Compound	inhibition [1]	score [2]	cytochrome c release ratio [3]	inhibition of aggregation [4]	glutamate uptake change [5]	aggregation suppression score [6]	period change [7]	inhibition [8]	fluorescence ratio (interference) [9]	fluorescence ratio [10]	inhibition [11]	inhibition [12]	fluorescence ratio [13]	outcome [14]	rescue above control [15]
CN1CCN(C2=Nc3cc(Cl)ccc3Nc3ccccc32)CC1	-23.8%	1.19	1.52	65.4%	-8.51%	1.14	0.13 h (inactive)	-3% (inactive)	1 (inactive)	1.04 (inactive)	-2.27% (inactive)	-3.53% (inactive)	1.01 (inactive)	inactive	
CCCC(=O)Nc1ccc(OCC(O)CNC(C)C)c(C(C)=O)c1 (stereo unspecified)	-2.9%	1.34	0.94	0%	-19.3%	1.28				0.9 (inactive)	-3.18% (inactive)	-5.82% (inactive)	1.03 (inactive)		-8.24
N=c1nc(N2CCCCC2)cc(N)n1O	20.6%	1.58	1.17	22.5%	7.03%	1.83	-0.045 h (inactive)	-4% (inactive)	1 (inactive)	0.1 (active)	-9.55% (inactive)	-5.05% (inactive)	1.03 (inactive)	inactive	3.83
O=C(CCCN1CCC(O)(c2ccc(Cl)cc2)CC1)c1ccc(F)cc1	-12.1%	1.43	1.55	81.4%	6.85%	1.09	0.015 h (inactive)	-3% (inactive)	1 (inactive)	0.91 (inactive)	-12.4% (inactive)	1.18% (inactive)	0.89 (inactive)	inactive	27.6
Cc1cc(NS(=O)(=O)c2ccc(N)cc2)no1	23.4%	1.35	0.69	58.6%	12.1%	1.36				1.03 (inactive)	0.45% (inactive)	-0.48% (inactive)	1 (inactive)		-4.83

Source: PubChem BioAssay
